# From PubChem BioAssay (NCATS)
# Values joined by “and” are separate entries in the source; they are usually repeats but may differ in a detail not shown here. Identical values can stand only once. Unmarked numbers belong to inactive results. Records with an inconclusive call do not appear. Entries that show only a call come without a potency. Active and inactive are the calls of the source. Unless noted, the call rests on the fitted dose curve; in most records, active means well fitted curve in the direction sought with a large enough effect; inconclusive means small, poorly fitted or top-dose-only effect, or another doubt; inactive means no such curve, though single readings can be large; an effect the other way counts as inactive or inconclusive.
# Tests used:
# [1] = qHTS for Inhibitors of Plasmodium falciparum (DD2) proliferation (AID 504314); further: potency means the concentration at half of the fitted maximal effect;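 on activity, negative = inhibition: parasite DNA measured by SYBR Green fluorescence after red cell lysis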
# Procedure, shortened: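 SYBR Green DNA-fluorescence growth assay: infected RBCs at 0.3% parasitemia, 2.5% hematocrit, 72 h compound exposure, 37C, 5% CO2; overnight lysis with dye at RT; normalized to 0.29 uM artemisinin and vehicle.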
# [2] = qHTS for Inhibitors of Plasmodium falciparum (GB4) proliferation (AID 504315); further: nearly all actives have a fitted effect of over 50% in size; further: potency means the concentration at half of the fitted maximal effect
# Procedure, shortened: (§1)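 Parasite growth measured as SYBR Green DNA fluorescence (ex 485, em 535 nm) after overnight lysis following 72 h culture at 37 °C, 0.3% parasitemia, 2.5% hematocrit. Values normalized against DMSO and 0.29 uM artemisinin controls, with plate-stack correction.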
# [3] = qHTS for Inhibitors of Plasmodium falciparum (7G8) proliferation (AID 504316); further: nearly all actives have a fitted effect of over 65% in size; further: potency means the concentration at half of the fitted maximal effect
# Procedure, shortened: as §1
# [4] = qHTS for Inhibitors of Plasmodium falciparum (HB3) proliferation (AID 504318); further: nearly all actives have a fitted effect of over 60% in size; further: potency means the concentration at half of the fitted maximal effect
# Procedure, shortened: as §1
# [5] = qHTS for Inhibitors of Plasmodium falciparum (CP250) proliferation (AID 504320)
# Procedure, shortened: as §1
# [6] = AP1 Signaling Pathway (AID 357; active means well fitted curve in either direction with a large enough effect, not every such curve was filed as active); conditions: ME-180 AP-1-bla reporter, EGF-induced, beta-lactamase ratio, 5 h; at 38 µM (top of the series)
# Procedure, shortened: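 AP-1-bla ME-180 cells with beta-lactamase reporter under AP-1 response element, stimulated with EC50 EGF; compounds titrated, 5 hours at 37 degrees Celsius. CCF4 read at 460/530 nm ratio; positive and negative modulators judged by AC50.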
# [7] = target: Cytochrome P450 1A2 (Homo sapiens) (UniProt P05177); experiment: p450-cyp1a2 (AID 410; calls by dose curve; further: potency means the concentration at half of the fitted maximal effect)
# Sequence of Cytochrome P450 1A2 (Homo sapiens) (P05177 whole entry, looked up): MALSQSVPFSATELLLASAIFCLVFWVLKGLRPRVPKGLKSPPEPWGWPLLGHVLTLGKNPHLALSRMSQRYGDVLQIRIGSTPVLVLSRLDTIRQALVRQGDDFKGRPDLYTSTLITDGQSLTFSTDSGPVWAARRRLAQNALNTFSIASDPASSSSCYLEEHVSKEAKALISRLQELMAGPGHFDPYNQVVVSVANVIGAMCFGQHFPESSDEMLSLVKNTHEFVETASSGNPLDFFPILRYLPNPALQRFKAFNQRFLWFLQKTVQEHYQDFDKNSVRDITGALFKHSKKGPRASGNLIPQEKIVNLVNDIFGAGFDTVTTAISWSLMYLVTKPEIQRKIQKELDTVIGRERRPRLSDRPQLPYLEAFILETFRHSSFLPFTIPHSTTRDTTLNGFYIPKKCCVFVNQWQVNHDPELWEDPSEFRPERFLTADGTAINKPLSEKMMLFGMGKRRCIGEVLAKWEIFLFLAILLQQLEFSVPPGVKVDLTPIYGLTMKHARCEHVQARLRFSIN
# Procedure, shortened: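 O-Demethylation of luciferin 6' methyl ether by human CYP1A2 is monitored as luciferase luminescence. Substrate sits at Km (100uM); enzyme is 20nM. Values are scaled to 57 uM furafylline as maximal inhibition.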
# [8] = Stat Signaling Pathway (AID 446; active means well fitted curve in either direction with a large enough effect, not every such curve was filed as active;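 further: ME-180 cervical cancer cells given 40 pM IL-6 alongside compound; SIE-controlled beta-lactamase reporter measured as 460/530 nm FRET emission ratio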); conditions: ME-180 (cervical carcinoma) SIE beta-lactamase reporter, IL-6 stimulated, 5 h; at 38 µM (top of the series)
# Procedure, shortened: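 Emission at 460 and 530 nm (excitation 405 nm) reports SIE-controlled beta-lactamase in ME-180 cells. Cells received compound with 40 pM IL-6 for 5 hrs at 37 C; data scaled between 300 pM IL-6 and 125 nM JAK-inhibitor controls.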
# [9] = target: Glucocorticoid receptor (Homo sapiens) (UniProt P04150); experiment: GR-GFP Redistribution (AID 450;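 active means compounds whose dose series gives a full or clear partial fitted curve of increased nuclear translocation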; further: potency means the concentration at half of the fitted maximal effect); conditions: U2OS GR-GFP nuclear translocation, laser cytometry, 2 h
# Sequence of Glucocorticoid receptor (Homo sapiens) (P04150 whole entry, looked up, the tested form may be a part): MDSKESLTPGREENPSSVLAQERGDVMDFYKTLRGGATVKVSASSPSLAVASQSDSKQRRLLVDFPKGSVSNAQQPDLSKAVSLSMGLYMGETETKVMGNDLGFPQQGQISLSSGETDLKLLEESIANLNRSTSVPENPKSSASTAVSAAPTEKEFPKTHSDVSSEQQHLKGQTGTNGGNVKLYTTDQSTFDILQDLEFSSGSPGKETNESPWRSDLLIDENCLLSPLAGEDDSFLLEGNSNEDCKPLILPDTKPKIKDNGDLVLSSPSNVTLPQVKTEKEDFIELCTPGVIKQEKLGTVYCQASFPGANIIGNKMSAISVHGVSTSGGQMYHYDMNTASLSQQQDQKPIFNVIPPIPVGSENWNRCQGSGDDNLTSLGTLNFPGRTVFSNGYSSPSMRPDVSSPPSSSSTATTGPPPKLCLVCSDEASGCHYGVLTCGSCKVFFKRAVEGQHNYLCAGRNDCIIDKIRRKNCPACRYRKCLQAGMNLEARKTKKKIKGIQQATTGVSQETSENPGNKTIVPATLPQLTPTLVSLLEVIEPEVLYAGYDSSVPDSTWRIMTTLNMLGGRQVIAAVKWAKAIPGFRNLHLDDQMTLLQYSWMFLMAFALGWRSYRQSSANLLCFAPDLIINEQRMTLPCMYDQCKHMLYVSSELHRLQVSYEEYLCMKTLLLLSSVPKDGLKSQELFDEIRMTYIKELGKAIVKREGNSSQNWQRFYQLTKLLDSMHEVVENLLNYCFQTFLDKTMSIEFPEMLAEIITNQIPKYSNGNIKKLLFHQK
# [10] = target: Glucocorticoid receptor (Homo sapiens) (UniProt P04150); experiment: GR-EFC Redistribution (AID 451; calls by dose curve; further: potency means the concentration at half of the fitted maximal effect); conditions: CHO-K1 GR-EFC translocation, beta-gal luminescence, 2 h
# Procedure, shortened: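 Translocation of GR-ED fusion to nuclear EA restores b-gal, read by luminescence after 1 h room-temperature detection. Engineered CHO-K1 biosensor cells, 1,000/well, exposed 2 h at 37 C to titrations up to 46 uM final.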
# [11] = target: Mitogen-activated protein kinase 10 (Mus musculus) (UniProt Q61831); experiment: JNK3 AlphaScreen Assay (AID 530; active means well fitted curve in either direction with a large enough effect, not every such curve was filed as active;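 further: kinase came from lysate of stimulated human HepG2 cells; signal reports phosphorylation of biotinylated GST-cJun 1-79 at Ser73 with 10 µM ATP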)
# Procedure, shortened: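 qHTS titrations with 15 min compound pre-incubation before adding ATP (10 uM final). Read-out: AlphaScreen of Ser73-phosphorylated biotin-GST-cJun using HepG2 lysate JNK3 activated by IL-1β and TNFα.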
# [12] = target: Guanine nucleotide-binding protein G(i) subunit alpha-1 (Homo sapiens) (UniProt P63096); experiment: qHTS Assay for Inhibitors of RGS12 GoLoco Motif Activity (Green Fluorophore) (AID 879);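 further: negative values mean loss of peptide binding seen as reduced polarization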
# Sequence of Guanine nucleotide-binding protein G(i) subunit alpha-1 (Homo sapiens) (P63096 whole entry, looked up): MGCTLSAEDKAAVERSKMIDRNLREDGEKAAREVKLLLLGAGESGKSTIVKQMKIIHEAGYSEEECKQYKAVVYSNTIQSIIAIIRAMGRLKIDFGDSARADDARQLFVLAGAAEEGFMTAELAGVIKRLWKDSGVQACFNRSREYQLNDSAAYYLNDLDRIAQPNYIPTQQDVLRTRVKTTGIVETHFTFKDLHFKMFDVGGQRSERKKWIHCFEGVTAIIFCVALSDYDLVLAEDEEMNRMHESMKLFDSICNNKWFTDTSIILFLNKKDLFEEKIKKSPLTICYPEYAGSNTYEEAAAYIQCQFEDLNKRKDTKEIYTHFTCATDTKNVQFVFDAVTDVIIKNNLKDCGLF
# Procedure, shortened: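 A drop in FITC polarization marked displacement of the FITC-tagged RGS12 GoLoco peptide (10 nM) from Gαi1 (50 nM). Compounds were incubated 10 min at room temperature in Tris pH 7.5 buffer containing 150 mM NaCl, 0.1 mM GDP and 0.05% NP40; unlabeled peptide titration served as control.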
# [13] = target: Cytochrome P450 3A4 (Homo sapiens) (UniProt P08684); experiment: qHTS Assay for Inhibitors and Substrates of Cytochrome P450 3A4 (AID 884); further: potency means the concentration at half of the fitted maximal effect; nearly all actives have a fitted effect of over 50% in size
# Sequence of Cytochrome P450 3A4 (Homo sapiens) (P08684 whole entry, looked up): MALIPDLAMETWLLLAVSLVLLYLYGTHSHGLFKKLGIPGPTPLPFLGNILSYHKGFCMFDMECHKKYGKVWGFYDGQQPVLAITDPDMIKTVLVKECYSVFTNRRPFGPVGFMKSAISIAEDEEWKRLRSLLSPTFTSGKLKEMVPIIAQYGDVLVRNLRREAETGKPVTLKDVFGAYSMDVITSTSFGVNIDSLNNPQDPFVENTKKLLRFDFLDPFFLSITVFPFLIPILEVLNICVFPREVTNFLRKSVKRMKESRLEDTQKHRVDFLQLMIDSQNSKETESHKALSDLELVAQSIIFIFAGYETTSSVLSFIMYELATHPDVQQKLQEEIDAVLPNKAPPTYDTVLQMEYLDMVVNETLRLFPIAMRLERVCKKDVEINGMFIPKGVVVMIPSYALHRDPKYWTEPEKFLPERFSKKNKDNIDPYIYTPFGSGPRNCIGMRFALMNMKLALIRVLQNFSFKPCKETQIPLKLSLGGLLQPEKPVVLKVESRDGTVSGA
# Procedure, shortened: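 Luminescent readout of luciferin produced by CYP3A4 (20 nM) dealkylation of Luciferin-PPXE, 25 uM (its KM). NADPH-driven reaction ran 60 min at RT after 10 min compound preincubation; data scaled to 57 uM ketoconazole as 100% inhibition.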
# [14] = target: Cytochrome P450 3A4 (Homo sapiens) (UniProt P08684); experiment: qHTS Assay for Activators of Cytochrome P450 3A4 (AID 885); further: nearly all actives have a fitted effect of over 65% in size
# Procedure, shortened: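 Activators are scored by enhanced luminescence from CYP3A4 conversion of luciferin-PPXE (25uM, equal to KM) to luciferin, after 60 min at RT with an NADPH-regenerating system.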
# [15] = target: Cytochrome P450 2D6 (Homo sapiens) (UniProt P10635); experiment: qHTS Assay for Inhibitors and Substrates of Cytochrome P450 2D6 (AID 891); further: potency means the concentration at half of the fitted maximal effect; nearly all actives have a fitted effect of over 60% in size
# Procedure, shortened: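 Luminescent read-out of luciferin formed by 5 nM human CYP2D6 demethylating 30 uM Luciferin-ME EGE (Km level) over 60 min at room temperature after NADPH regeneration addition. Data normalized to full inhibition by 1.43 uM quinidine.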
# [16] = target: Cytochrome P450 2C19 (Homo sapiens) (UniProt P33261); experiment: qHTS Assay for Inhibitors and Substrates of Cytochrome P450 2C19 (AID 899); further: potency means the concentration at half of the fitted maximal effect; nearly all actives have a fitted effect of over 60% in size
# Procedure, shortened: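 Reactions contain 5nM enzyme, 10uM Luciferin-H EGE (KM) and 50mM KPO4; compound preincubates 10 min at 37C, NADPH regeneration starts turnover for 60 min. Luminescence after detection reagent gives activity.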
# [17] = target: Muscarinic acetylcholine receptor M1 (Rattus norvegicus) (UniProt P08482); experiment: qHTS Assay for Antagonists of Acetylcholine Muscarinic M1 Receptor: Kinetic Measurement of Intracellular Calcium Response (AID 943); further: potency means the concentration at half of the fitted maximal effect; nearly all actives have a fitted effect of over 75% in size
# Sequence of Muscarinic acetylcholine receptor M1 (Rattus norvegicus) (P08482 whole entry, looked up): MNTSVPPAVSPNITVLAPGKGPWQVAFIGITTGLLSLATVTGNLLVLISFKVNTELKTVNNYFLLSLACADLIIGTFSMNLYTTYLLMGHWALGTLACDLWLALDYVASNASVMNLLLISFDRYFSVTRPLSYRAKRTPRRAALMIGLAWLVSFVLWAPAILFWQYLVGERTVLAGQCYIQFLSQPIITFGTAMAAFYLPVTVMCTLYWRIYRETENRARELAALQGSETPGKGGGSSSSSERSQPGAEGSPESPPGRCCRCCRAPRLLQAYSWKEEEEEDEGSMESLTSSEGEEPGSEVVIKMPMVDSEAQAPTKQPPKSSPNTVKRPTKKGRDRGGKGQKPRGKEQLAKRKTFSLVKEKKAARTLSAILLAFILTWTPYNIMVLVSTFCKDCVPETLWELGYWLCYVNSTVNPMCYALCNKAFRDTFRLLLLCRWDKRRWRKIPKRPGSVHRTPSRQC
# Procedure, shortened: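 Antagonism is measured as inhibition of the carbachol-evoked calcium rise in CHO cells transfected with rat M1. Cells are dye-loaded, exposed to compound for 10 min, then stimulated with 100 nM carbachol (EC80).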
# [18] = target: Muscarinic acetylcholine receptor M1 (Rattus norvegicus) (UniProt P08482); experiment: qHTS Assay for Antagonists of Acetylcholine Muscarinic M1 Receptor: Measurement of IP-One Response (AID 944); further: potency means the concentration at half of the fitted maximal effect; nearly all actives have a fitted effect of over 75% in size
# Procedure, shortened: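 Antagonist mode with rat M1 receptor transfected into CHO cells. Compound is added first for 10 min, carbachol at its EC80 follows for 30 min, and lysis reagents then allow TR-FRET detection of accumulated IP1.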
# [19] = target: Pyruvate kinase (Leishmania mexicana) (UniProt Q27686); experiment: qHTS Validation Assay for Inhibitors of Leishmania Mexicana Pyruvate Kinase (AID 945)
# Sequence of Pyruvate kinase (Leishmania mexicana) (Q27686 2-499 E452W): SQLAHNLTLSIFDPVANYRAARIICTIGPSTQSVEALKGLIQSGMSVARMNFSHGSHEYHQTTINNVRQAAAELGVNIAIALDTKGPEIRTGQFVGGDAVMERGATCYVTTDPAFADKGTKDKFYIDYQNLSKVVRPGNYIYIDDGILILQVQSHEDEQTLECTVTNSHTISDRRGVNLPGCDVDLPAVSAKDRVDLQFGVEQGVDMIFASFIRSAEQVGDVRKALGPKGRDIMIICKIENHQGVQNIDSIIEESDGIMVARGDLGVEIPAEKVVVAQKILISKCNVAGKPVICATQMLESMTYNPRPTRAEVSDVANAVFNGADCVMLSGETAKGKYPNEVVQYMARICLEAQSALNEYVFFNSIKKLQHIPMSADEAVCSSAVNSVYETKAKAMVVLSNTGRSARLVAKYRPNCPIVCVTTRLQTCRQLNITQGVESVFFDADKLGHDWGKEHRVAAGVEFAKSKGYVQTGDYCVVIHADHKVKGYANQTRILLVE
# Procedure, shortened: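 Purified LmPYK (E451W mutant, 0.2 nM) was incubated 1 h at room temperature with 0.5 mM PEP and 0.1 mM ADP in 50 mM imidazole pH 7.2, 50 mM KCl, 7 mM MgCl2; ATP formed was read by PKLight luminescence, normalized to DMSO wells.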
# [20] = target: Pyruvate kinase PKM (Homo sapiens) (UniProt P14618); experiment: qHTS Assay for Activators of Human Muscle Pyruvate Kinase (AID 954; active means well fitted curve in the direction sought with a large enough effect, not every such curve was filed as active)
# Sequence of Pyruvate kinase PKM (Homo sapiens) (P14618 whole entry, looked up): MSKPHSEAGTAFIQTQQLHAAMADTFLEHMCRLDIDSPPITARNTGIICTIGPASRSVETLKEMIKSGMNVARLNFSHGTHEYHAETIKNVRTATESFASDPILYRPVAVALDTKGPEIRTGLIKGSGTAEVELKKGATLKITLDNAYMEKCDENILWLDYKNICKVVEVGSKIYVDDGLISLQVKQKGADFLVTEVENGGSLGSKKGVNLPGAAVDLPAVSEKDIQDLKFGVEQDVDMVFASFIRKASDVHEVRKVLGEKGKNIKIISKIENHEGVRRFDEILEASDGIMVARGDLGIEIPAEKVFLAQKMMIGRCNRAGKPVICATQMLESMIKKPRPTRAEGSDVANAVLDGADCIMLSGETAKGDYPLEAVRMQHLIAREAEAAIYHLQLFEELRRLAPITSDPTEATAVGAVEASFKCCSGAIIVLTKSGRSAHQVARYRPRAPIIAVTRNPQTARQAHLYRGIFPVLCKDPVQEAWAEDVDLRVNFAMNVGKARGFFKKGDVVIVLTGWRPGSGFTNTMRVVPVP
# Procedure, shortened: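 PKM2, human, >95% pure, 0.1 nM; PEP 0.5 mM (Km), ADP 0.1 mM; 50 mM imidazole pH 7.2, 50 mM KCl, 0.01% Tween 20, 0.05% BSA; 1 h RT; luciferase luminescence readout.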
# [21] = target: Alpha-galactosidase A (Homo sapiens) (UniProt P06280); experiment: Counterscreen for Glucocerebrosidase Inhibitors: qHTS Assay for Human alpha-Galactosidase at pH 4.5 (AID 992)
# Sequence of Alpha-galactosidase A (Homo sapiens) (P06280 whole entry, looked up): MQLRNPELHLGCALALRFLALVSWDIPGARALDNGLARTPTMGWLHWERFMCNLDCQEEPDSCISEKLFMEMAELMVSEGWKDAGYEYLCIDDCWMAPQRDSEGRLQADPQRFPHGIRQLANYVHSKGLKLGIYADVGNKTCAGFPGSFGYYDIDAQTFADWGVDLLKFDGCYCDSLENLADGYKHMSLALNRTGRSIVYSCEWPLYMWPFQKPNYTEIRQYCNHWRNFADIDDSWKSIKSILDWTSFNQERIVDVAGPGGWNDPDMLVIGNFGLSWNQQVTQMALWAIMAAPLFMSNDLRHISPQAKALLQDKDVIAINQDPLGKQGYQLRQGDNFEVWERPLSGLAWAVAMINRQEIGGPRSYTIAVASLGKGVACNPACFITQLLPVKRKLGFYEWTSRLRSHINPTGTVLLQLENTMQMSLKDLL
# Procedure, shortened: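 Fluorogenic 4-MU alpha-D-galactoside (80 uM) hydrolysis, 2 nM enzyme, pH 4.5 citrate buffer + 0.005% Tween-20; 20 min RT; NaOH/glycine pH 10 stop; Ex365/Em440. Compounds titrated 0.7 nM–77 uM; Hill-equation AC50.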
# [22] = target: alpha-glucosidase (Oryza sativa, rice) (UniProt Q653V4); experiment: Counterscreen for Glucocerebrosidase Inhibitors: qHTS Assay for Rice alpha-Glucosidase at pH 5.0 (AID 997)
# Procedure, shortened: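 Endpoint fluorogenic assay at pH 5.0: compounds (0.7 nM to 77 uM) titrated against 4 nM rice enzyme and 400 uM 4-MU-alpha-glucoside for 20 min at room temperature; NaOH/glycine stop, read ex 365/em 440 nm, Hill-fitted AC50.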
# [23] = target: DNA dC->dU-editing enzyme APOBEC-3G (Homo sapiens) (UniProt Q9HC16); experiment: qHTS for inhibitors of Vif-A3G interactions: Validation (AID 588379)
# Sequence of DNA dC->dU-editing enzyme APOBEC-3G (Homo sapiens) (Q9HC16 whole entry, looked up): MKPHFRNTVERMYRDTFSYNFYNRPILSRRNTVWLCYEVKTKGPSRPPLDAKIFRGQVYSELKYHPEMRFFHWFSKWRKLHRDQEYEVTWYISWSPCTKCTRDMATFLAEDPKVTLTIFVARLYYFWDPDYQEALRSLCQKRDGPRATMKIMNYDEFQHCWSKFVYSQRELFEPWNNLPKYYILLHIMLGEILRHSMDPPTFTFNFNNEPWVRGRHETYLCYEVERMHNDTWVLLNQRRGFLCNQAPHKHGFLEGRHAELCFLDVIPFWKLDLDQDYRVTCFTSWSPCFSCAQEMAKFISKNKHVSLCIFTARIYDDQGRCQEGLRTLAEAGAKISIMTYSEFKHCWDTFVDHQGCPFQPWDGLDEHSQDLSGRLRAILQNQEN
# Procedure, shortened: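 Yellow fluorescence (Ex 488, Em 500-530) of Vif-coexpressing HeLa A3G-eYFP cells, scanned by Acumen cytometer, reports blocked A3G degradation. Cells plated at 700/well overnight at 37 deg C before compound addition, then a further overnight compound incubation at 37 deg C.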
# [24] = target: Glutathione peroxidase 1 (Homo sapiens) (UniProt P07203); experiment: Primary qHTS Assay for Inhibitors of Recombinant Selenoprotein Glutathione Peroxidase 1 (GPX1) (AID 1845191); further: nearly all actives have a fitted effect of over 65% in size
# Sequence of Glutathione peroxidase 1 (Homo sapiens) (P07203 whole entry, looked up): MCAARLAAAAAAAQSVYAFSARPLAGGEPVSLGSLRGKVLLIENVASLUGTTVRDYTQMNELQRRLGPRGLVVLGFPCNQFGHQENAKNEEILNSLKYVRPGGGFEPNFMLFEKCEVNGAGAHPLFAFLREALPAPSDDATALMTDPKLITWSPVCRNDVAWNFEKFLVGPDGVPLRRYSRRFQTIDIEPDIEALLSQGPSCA
# Procedure, shortened: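 NADPH consumption tracked by fluorescence at 340/450 nm between t=0 and t=15 min, room temperature. Final mix: 10 nM GPX1, 100 nM glutathione reductase, 1 mM GSH, 0.5 mM NADPH, 0.5 mM cumene hydroperoxide, 0.01% BSA; 30 min compound–enzyme preincubation.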
structure (smiles),measurement,setting,value
CC(=O)C1=C(C)N(CC#C[Si](C)(C)C)C(=O)N(C(C)=O)C1c1ccccc1 (stereo not drawn),Potency,[1],inactive
same,Potency,[2],inactive
same,Potency,[3],inactive
same,Potency,[4],inactive
C[C@H]1Cc2c(-c3ccccc3)nc3c(c2CO1)CN(C(=O)c1cccnc1)CC3,Potency,[1],inactive
same,Potency,[2],inactive
same,Potency,[3],inactive
same,Potency,[4],inactive
same,Potency,[5],inactive
O=C1OC2(CCCCC2)CC2=C1[C@H]1O[C@](CCCCN3C(=O)c4ccccc4C3=O)(Cc3ccccc31)O2,Potency,[1],1500 nM (active)
same,Potency,[2],1690 nM (active)
same,Potency,[3],1690 nM (active)
same,Potency,[4],1900 nM (active)
COC(=O)CC=C[C@@H](C)[C@H](OC)c1cc(OC)ccc1Br,Potency,[1],inactive
same,Potency,[2],inactive
same,Potency,[3],inactive
same,Potency,[4],inactive
same,Potency,[5],inactive
CC(C)CON=C1C[C@@H](O)[C@@H](O)[C@@H]2[C@H]3C(=O)N(c4ccc(F)cc4F)C(=O)[C@@H]3CC[C@@H]12,Potency,[1],inactive
same,Potency,[2],inactive
same,Potency,[3],inactive
same,Potency,[4],inactive
same,Potency,[5],inactive
COc1cccc(OC)c1OCCNC[C@@H]1COc2ccccc2O1,"activity change, negative = inhibition",[6],-5.1%
same,Potency,[7],12.6 µM (active) and 25.1 µM (active)
same,"activity, negative = inhibition",[8],9.55%
same,Potency,[9],> 46000 nM
same,Potency,[10],> 46000 nM
same,Potency,[11],inactive
same,outcome,[12],inactive
same,Potency,[13],2 µM (active) and 2.51 µM (active)
same,Potency,[14],inactive
same,Potency,[15],251 nM (active)
same,Potency,[16],794 nM (active)
same,Potency,[17],10000 nM (active)
same,Potency,[18],17800 nM (active)
same,Potency,[19],inactive
same,outcome,[20],inactive
same,outcome,[21],inactive
same,outcome,[22],inactive
same,Potency,[23],inactive
C=CCCCC=C(C)[C@H](OCc1ccc(OC)cc1)[C@H](CCC=C(C)C(N)=O)OC,Potency,[1],inactive
CC1=CC[C@@H](COc2ccccc2)O[C@@]2(C1)C(=O)N(Cc1ccccc1C(F)(F)F)c1ccccc12,Potency,[1],inactive
COC(=O)C1=C(C)N(CCC(C)O[Si](C)(C)C(C)(C)C)C(=O)N(C(C)=O)C1c1ccccc1 (stereo not drawn),Potency,[1],inactive
same,Potency,[2],inactive
same,Potency,[3],inactive
same,Potency,[4],inactive
same,Potency,[5],inactive
COc1ccc(CCNCc2ccc(OCc3ccc(Cl)nc3)c(OC)c2)cc1OC,Potency,[24],inactive
CCOC(=O)NN=C1C[C@@H](O)[C@@H](O)[C@@H]2[C@H]3C(=O)N(C[C@@H]4CCCO4)C(=O)[C@@H]3CC[C@H]12,Potency,[1],inactive
same,Potency,[2],inactive
same,Potency,[3],inactive
same,Potency,[4],inactive
COC(=O)c1nnc(C(=O)NCc2ccccc2)c2[nH]c3ccccc3c12,Potency,[1],inactive
same,Potency,[2],inactive
same,Potency,[3],inactive
same,Potency,[4],inactive
same,Potency,[5],inactive
